Bioassay records: PubChem BioAssay, National Center for Advancing Translational Sciences (NCATS)
VP16 counter = VP16 counterscreen qHTS for inhibitors of ROR gamma transcriptional activity | Drosophila S2 Gal4-VP16 UAS-luciferase, luminescence, 20 h | AID 2546, 2010 | actives 3.5% (n = 310,000) | Potency, µM (highest dose often 53.6 µM), for the others: top-dose activity, negative = inhibition, hits mostly inhibitors;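 further: Gal4-VP16 expression switched on by copper sulfate through the metallothionein promoter; potency means the concentration at half of the fitted maximal effect; nearly all actives have a fitted effect of over 50% in size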
LDHA block = qHTS assay for inhibitors of human lactate dehydrogenase; actives 0.15% (n = 480,000); activity change, % (values are at about 110 or 230 µM); purified LDHA, NADH/diaphorase-resazurin fluorescence; stronger effect = lower value; in the data active means activity change below about -30%; inconclusive means mostly about -25% to -30%;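 further: plate controls were DMSO wells for no effect and wells without enzyme for full effect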
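Resorufin fluorescence (ex540/em590), read at 0 and 20 min after diaphorase/resazurin addition, reports the NADH left after a 5 min room-temperature reaction of 2 nM human LDH5 with 0.06 mM NADH and 0.2 mM pyruvate.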
TDP1 cell noCPT = qHTS for Inhibitors of human tyrosyl-DNA phosphodiesterase 1 (TDP1): qHTS in cells in absence of CPT; DT40 Tdp1-/- hTDP1 cells, no CPT, ATP luminescence, 48 h; actives 15% (n = 420,000); Potency, µM (doses to about 46.2 µM), without a hit: at the highest dose activity change, negative = growth inhibition, actives largely listed as inhibitors; further: potency means the concentration at half of the fitted maximal effect; nearly all actives have a fitted effect of over 55% in size
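Growth kinetics read by CellTiter-Glo luminescence after ≥48 hr at 37 °C. Cells: DT40 Tdp1-/- stably carrying human TDP1, 400 per well, compound exposure in the absence of CPT (DMSO vehicle).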
RORgamma inh = qHTS for inhibitors of ROR gamma transcriptional activity | Nuclear receptor ROR-gamma (Mus musculus), P51450 | Drosophila S2 Gal4-RORgamma UAS-luciferase reporter, 20 h | Potency, µM (highest dose often 53.6 µM), without a hit: at the highest dose activity change, negative = inhibition, most hits filed as inhibitors | actives 5.4% (n = 310,000); further: potency means the concentration at half of the fitted maximal effect; nearly all actives have a fitted effect of over 60% in size
Target sequence (P51450 whole entry, looked up, the tested form may be a part): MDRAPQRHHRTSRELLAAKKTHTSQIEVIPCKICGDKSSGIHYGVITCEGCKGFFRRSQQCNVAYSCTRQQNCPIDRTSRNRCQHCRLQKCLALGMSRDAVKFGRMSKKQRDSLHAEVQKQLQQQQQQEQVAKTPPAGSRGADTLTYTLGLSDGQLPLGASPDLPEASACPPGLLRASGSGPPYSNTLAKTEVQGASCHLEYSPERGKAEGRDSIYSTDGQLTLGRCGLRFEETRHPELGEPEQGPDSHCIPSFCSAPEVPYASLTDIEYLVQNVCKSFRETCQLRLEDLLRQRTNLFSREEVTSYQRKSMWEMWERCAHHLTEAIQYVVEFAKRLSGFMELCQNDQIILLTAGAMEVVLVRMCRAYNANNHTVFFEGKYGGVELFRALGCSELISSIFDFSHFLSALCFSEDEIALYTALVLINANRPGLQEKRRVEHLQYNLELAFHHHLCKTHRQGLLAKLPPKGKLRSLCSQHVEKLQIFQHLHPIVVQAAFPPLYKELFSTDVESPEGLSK
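In this cell-based reporter format, copper sulfate (700 uM final) drives Gal4–ROR gamma fusion expression from a metallothionein promoter in Drosophila Schneider cells; compounds preincubated 1 hr, reporter read after 20 hr at ambient temperature.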
DT40 TDP1 CPT = qHTS for Inhibitors of human tyrosyl-DNA phosphodiesterase 1 (TDP1): qHTS in cells in presence of CPT; Potency, µM (titrated, usually from 46.2 µM), inactives show at the highest dose activity change, negative = growth inhibition, usual class: inhibitors; chicken DT40 Tdp1-/-;hTDP1 cells + 20 nM CPT, ATP luminescence, 48 h; actives 12% (n = 420,000); AID 686979, 2013; further: potency means the concentration at half of the fitted maximal effect; nearly all actives have a fitted effect of over 55% in size
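Chicken DT40 Tdp1-/- cells complemented with human TDP1, 400 cells/well, exposed to compounds plus 20 nM camptothecin for at least 48 h at 37 C; viability read as ATP content by CellTiter-Glo luminescence.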
IL1B secr inh = qHTS for Inhibitors of Inflammasome Signaling: IL-1-beta AlphaLISA Primary Screen | THP-1 LPS/ATP IL-1B secretion, AlphaLISA, 16 h; stronger effect = lower value | activity change, % at 57.5 µM | actives 4.7% (n = 360,000); in the data active means activity change below about -50%; inconclusive means mostly about -30% to -49%
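Secreted IL-1B measured by AlphaLISA bead assay after 16 h compound exposure of THP-1 cells; compounds (final up to 57.5 uM) added 1 h before LPS (250 ng/mL) and ATP (1.25 mM) stimulation; lower signal means less secretion.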
An asterisk follows results filed as active; ? = inconclusive; · = not tested or not shown; ! = not confirmed by another sample; [ ] = another dose, or the depositor's remark. A selection: hits, their analogues and other compounds. The true share with any hit is near 18%. Unless noted, the call rests on the fitted dose curve; in most records, active means well fitted curve in the direction sought with a large enough effect; inconclusive means small, poorly fitted or top-dose-only effect, or another doubt; inactive means no such curve, though single readings can be large; an effect the other way counts as inactive or inconclusive. Unless noted, on the % scale 0 is the no-effect control and ±100 the full control effect.

SMILES	VP16 counter	LDHA block	TDP1 cell noCPT	RORgamma inh	DT40 TDP1 CPT	IL1B secr inh
CN(CC(=O)Nc1ccccc1Cl)S(=O)(=O)c1ccc(C(=O)N2CCOCC2)s1	·	-2.9	?	·	14.6µM*	·
COc1ccc(/C=N/NC(=O)c2cccc([N+](=O)[O-])c2)cc1OC(=O)c1ccccc1	?	-2.4	14.6µM*	?	16.4µM*	54.7
Cc1cccc(NC(=O)C(=O)NCC(c2cccnc2)N2CCc3ccccc32)c1C (stereo unspecified)	·	0.4	23.1µM*	·	18.4µM*	·
N#Cc1nc(C2CC2)oc1N1CCN(Cc2ccccc2F)CC1	·	-9.9	·	·	·	·
CCCCCCCCOC(=O)c1c(CSC(=N)N)n(C)c2cc(Br)c(OC(C)=O)cc12	?	-10.3	7.31µM*	?	6.51µM*	-3.2
COc1cc(/C=C2/NC(=O)NC2=O)cc(I)c1OCc1cccc(C(=O)O)c1	·	2.2	·	·	·	·
CCCN(C(=O)c1cc2c(=O)oc3ccccc3c2s1)c1ccccc1C	·	-2.1	?	·	18.4µM*	·
COC(=O)c1ccc(COc2ccccc2/C=C(\C#N)C(=O)Nc2ccc(C)cc2)cc1	-23.3%	-2.6	5.17µM*	4.5%[10 µM]	6.51µM*	11.7
Cc1ccccc1-c1nnn(Cc2cc(=O)n3ccsc3n2)n1	·	-2.8	·	·	·	·
CCOc1ccccc1NC(=O)N1CCN(Cc2nc(-c3ccc(C)cc3)oc2C)CC1	·	6.7	·	·	·	·
CCOC(=O)C(C)N1N=C(/C=C/c2ccc(OC)cc2)CCC1=O (stereo unspecified)	-6.6%	-2.8	13µM*	6.6%	?	4.0
Cc1nn(CC(C)C)c2sc(C(=O)Nc3ccc(S(=O)(=O)N4CCOCC4)cc3)cc12	·	-1.4	·	·	·	·
C=CCOc1ccc2c(c1)CCC1C2CCC2(C)C(O)C(O)CC12 (stereo unspecified)	·	5.7	?	·	?	-74.5*
COc1cccc(CN2CCCC(N3CCc4ccccc4C3)C2)c1O (stereo unspecified)	22.4%	3.1	-24.5%	-0.9%	1.7%	-5.2
CC(Sc1nnc(C2CC2)n1C)C(=O)Nc1ccnn1C(C)C (stereo unspecified)	·	-2.6	·	·	·	·
COc1cc(NC(=O)COc2ccccc2C)ccc1NC(=O)c1ccco1	·	-0.8	-3.4%	·	-3.2%	-8.0
CCc1cccc(-n2c(C)nc3c(cnn3-c3ccc(C)c(C)c3)c2=O)c1	·	-1.4	23.1µM*	·	-73.7%	·
COCc1cc(C)nc(OCC(=O)N/N=C/c2ccccc2O)c1C#N	-7.1%	6.5	?	15.8µM*	?	128.1
CCCn1c(SCc2csc(-c3ccccc3)n2)nnc1C1CC1	·	-11.9	·	·	·	·
O=c1[nH]cnc2scc(-c3ccc(Cl)cc3)c12	·	-2.4	·	·	·	·
CCOCCn1c(Br)nc2c1c(=O)n(C)c(=O)n2C	·	0.5	·	·	·	·
Cc1ccc(-c2ccc(C(N)=O)o2)cc1	·	4.4	·	·	·	·
O=C(CSc1ccccn1)N1CCN(c2ncc(C(F)(F)F)cc2Cl)CC1	-9.5%	3.9	16.4µM*	?	?	-8.1
Cc1nc(NC(=O)CCOc2ccc(Cl)cc2)sc1C	·	-2.5	·	·	·	·
CC(C)(C)OC(=O)[C@H](Cc1ccccc1)NC(=O)c1nc[nH]c1C(=O)NC1CCN(C(=O)OC(C)(C)C)CC1	7.08µM*	3.3	16.4µM*	5.01µM*	23.1µM*	-5.9
SMILES	VP16 counter	LDHA block	TDP1 cell noCPT	RORgamma inh	DT40 TDP1 CPT	IL1B secr inh
O=S(=O)(c1ccc(Br)s1)N1CCN(CCOc2ccccc2)CC1	·	-8.0	?	·	20.6µM*	?
Cc1cc(C)c(/C=C/C(=O)c2cc3ccccc3o2)c(C)c1	·	6.6	·	·	·	·
Cn1c(=S)n(/N=C/c2ccc3c(c2)OCO3)c2ccccc21	21.5%	-4.8	-2.0%	11.2µM*	-3.1%	3.3
COCCOc1ccc(C(F)(F)F)cc1NC(=O)c1ccccc1	-1.6%	-2.7	-14.5%	0.4%	5.2%	0.2
C#CCOc1nc(Nc2cccc([N+](=O)[O-])c2)nc(OCC#C)n1	-6.4%	-8.8	20.6µM*	25.0%	?	-65.6*
Cc1cccc(N2CCN(C(=O)c3ccccc3NC(=O)Cn3c(C)cc(C)c(C#N)c3=O)CC2)c1C	·	-3.4	·	·	·	·
C/C=C(\CS(=O)(=O)c1ccccc1)S(=O)(=O)c1ccccc1	6.31µM*	-1.3	29.1µM*	3.55µM*	?	?
O=C(NCCCN1CCOCC1)c1cc(-c2ccc(Br)cc2)on1	-17.8%	3.7	-27.6%	?	?	-62.4*
COc1cc(NC(=O)CSc2nc(-c3cccs3)cc(C(F)(F)F)n2)cc(OC)c1OC	·	-0.7	?	·	20.6µM*	·
COC(=O)c1ccc(COC(=O)CCC(=O)c2ccc(Cl)cc2)cc1	·	5.3	·	·	·	·
CC(C)(C)C(=O)[C@@H]1[C@@H](C(=O)c2ccccc2)[C@@]2(C(=O)Nc3ccccc32)[C@H]2c3ccccc3C=CN12	·	22.4	·	·	·	·
Nc1[nH]c(N=NC(=O)c2ccc(F)cc2)c2ccccc12	14.1µM*	0.7	-26.7%	3.55µM*	1.4%	0.0
COc1ccc(CNC(=O)CSc2ncc3c(n2)-c2cc(Cl)ccc2N(Cc2ccccc2)S3(=O)=O)cc1	·	-5.1	-16.8%	·	2.5%	·
COc1ccc(OC)c(NC(=O)CC2CC3CCC2C3)c1 (stereo unspecified)	·	12.1	·	·	·	·
Cc1ccc(CN(C(=O)COc2ccc(C(C)(C)C)cc2)C2CCS(=O)(=O)C2)o1 (stereo unspecified)	·	-6.6	20.6µM*	·	?	·
Cc1ccc(-c2[nH]ncc2C=O)cc1C	·	-0.2	·	·	·	·
CN1OC[C@@H]2CN(C(=S)NCCc3ccccc3)[C@H](c3ccc(N4CCCCC4)cc3)C[C@@H]21	·	-8.1	?	·	16.4µM*	0.6
